# Assays:
# Test in all cases: DAPPL (digital affinity profiling via proximity ligation, sequencing); 10 mM Tris-HCl pH 7.5, 50 mM NaCl, 1 mM DTT, 4% glycerol, room temperature, 30 min; GST-TFs on glutathione beads, 16-mer random dsDNA library, 0.1% formaldehyde crosslink after washing; high values mean tight binding
# FEV = target: T1, FEV (Homo sapiens, UniProt Q99581 1-238); conditions: protein: recombinant; tags: N-terminal GST; dsDNA, one strand shown
# T1 sequence: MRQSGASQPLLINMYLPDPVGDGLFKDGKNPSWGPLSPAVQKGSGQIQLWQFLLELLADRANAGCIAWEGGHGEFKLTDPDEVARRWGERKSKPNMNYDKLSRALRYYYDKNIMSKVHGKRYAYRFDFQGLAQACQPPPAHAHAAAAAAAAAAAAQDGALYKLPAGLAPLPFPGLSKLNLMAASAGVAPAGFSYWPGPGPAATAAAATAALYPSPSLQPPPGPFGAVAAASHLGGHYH
# Method in brief: (§1)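 Human transcription factors were made in yeast as GST fusions, captured on glutathione beads and barcoded with DNA. With a tag-only sample included, the pool was incubated with 200 nmole of a random double-stranded 16-mer DNA library in Tris/NaCl/DTT/glycerol buffer at room temperature for 30 min, then crosslinked with 0.1% formaldehyde after washing, ligated by proximity, amplified and sequenced. For binding signal, each hexamer's read frequency for a factor is divided by its frequency for the tag-only sample.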
# ETV5 = ETV5 (Homo sapiens, UniProt P41161 1-510); conditions: protein: recombinant; tags: N-terminal GST; dsDNA, one strand shown
# Method in brief: as §1
# HSF1 = HSF1 (Homo sapiens, UniProt Q00613 1-529); conditions: protein: recombinant; tags: N-terminal GST; chain copies: 3; dsDNA, one strand shown
# Method in brief: as §1
# SPIC = target: T2, SPIC (Homo sapiens, UniProt Q8N5J4 1-248); conditions: protein: recombinant; tags: N-terminal GST; dsDNA, one strand shown
# T2 sequence: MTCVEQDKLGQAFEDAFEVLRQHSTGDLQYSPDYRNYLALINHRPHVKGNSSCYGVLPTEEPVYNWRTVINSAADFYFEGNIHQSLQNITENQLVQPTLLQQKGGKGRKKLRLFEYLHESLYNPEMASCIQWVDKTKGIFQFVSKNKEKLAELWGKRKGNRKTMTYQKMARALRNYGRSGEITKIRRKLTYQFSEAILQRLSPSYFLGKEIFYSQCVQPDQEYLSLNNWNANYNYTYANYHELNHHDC
# Method in brief: as §1
# ELF4 = ELF4 (Homo sapiens, UniProt Q99607 1-663); conditions: protein: recombinant; tags: N-terminal GST; dsDNA, one strand shown
# Method in brief: as §1
# ELK4 = target: T3, ELK4 (Homo sapiens, UniProt P28324-2 1-405); conditions: protein: recombinant; tags: N-terminal GST; dsDNA, one strand shown
# T3 sequence: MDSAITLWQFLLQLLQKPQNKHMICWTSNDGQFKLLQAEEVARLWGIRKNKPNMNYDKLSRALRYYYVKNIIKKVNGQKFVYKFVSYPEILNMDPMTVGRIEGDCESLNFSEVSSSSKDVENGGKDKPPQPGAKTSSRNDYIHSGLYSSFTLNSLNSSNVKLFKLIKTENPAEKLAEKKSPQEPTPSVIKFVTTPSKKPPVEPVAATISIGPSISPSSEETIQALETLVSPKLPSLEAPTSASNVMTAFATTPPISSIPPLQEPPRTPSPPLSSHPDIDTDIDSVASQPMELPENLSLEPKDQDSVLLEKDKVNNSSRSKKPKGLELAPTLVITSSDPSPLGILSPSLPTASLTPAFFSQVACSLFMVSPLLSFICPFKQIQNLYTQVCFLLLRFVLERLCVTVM
# Method in brief: as §1
# ETV2 = target: T4, ETV2 (Homo sapiens, UniProt O00321 1-342); conditions: protein: recombinant; tags: N-terminal GST; dsDNA, one strand shown
# T4 sequence: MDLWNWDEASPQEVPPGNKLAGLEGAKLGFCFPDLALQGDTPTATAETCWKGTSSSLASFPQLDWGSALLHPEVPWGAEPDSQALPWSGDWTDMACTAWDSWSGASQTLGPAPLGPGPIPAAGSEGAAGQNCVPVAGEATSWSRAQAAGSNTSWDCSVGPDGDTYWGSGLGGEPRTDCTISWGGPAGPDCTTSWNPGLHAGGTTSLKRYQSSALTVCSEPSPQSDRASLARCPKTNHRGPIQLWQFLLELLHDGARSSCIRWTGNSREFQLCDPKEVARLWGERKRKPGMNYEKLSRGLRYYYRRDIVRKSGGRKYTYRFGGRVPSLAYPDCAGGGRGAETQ
# Method in brief: as §1
# ELF3 = target: T5, ELF3 (Homo sapiens, UniProt P78545 1-371); conditions: protein: recombinant; tags: N-terminal GST; dsDNA, one strand shown
# T5 sequence: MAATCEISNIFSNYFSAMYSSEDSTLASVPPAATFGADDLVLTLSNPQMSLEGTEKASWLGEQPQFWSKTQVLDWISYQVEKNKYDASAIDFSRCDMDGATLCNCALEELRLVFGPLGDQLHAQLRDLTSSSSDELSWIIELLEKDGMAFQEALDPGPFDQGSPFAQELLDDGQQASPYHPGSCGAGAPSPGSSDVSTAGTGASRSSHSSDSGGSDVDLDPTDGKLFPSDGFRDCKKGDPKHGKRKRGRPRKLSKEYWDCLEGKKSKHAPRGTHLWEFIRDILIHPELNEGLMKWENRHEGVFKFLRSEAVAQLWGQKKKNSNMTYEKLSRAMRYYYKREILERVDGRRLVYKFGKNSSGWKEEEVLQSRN
# Method in brief: as §1
# CRX = CRX (Homo sapiens, UniProt O43186 1-299); conditions: protein: recombinant; tags: N-terminal GST; dsDNA, one strand shown
# Method in brief: as §1
# ETV1 = ETV1 (Homo sapiens, UniProt P50549 1-477); conditions: protein: recombinant; tags: N-terminal GST; dsDNA, one strand shown
# Method in brief: as §1
# ERF = target: T6, ERF (Homo sapiens, UniProt P50548 1-548); conditions: protein: recombinant; tags: N-terminal GST; dsDNA, one strand shown
# T6 sequence: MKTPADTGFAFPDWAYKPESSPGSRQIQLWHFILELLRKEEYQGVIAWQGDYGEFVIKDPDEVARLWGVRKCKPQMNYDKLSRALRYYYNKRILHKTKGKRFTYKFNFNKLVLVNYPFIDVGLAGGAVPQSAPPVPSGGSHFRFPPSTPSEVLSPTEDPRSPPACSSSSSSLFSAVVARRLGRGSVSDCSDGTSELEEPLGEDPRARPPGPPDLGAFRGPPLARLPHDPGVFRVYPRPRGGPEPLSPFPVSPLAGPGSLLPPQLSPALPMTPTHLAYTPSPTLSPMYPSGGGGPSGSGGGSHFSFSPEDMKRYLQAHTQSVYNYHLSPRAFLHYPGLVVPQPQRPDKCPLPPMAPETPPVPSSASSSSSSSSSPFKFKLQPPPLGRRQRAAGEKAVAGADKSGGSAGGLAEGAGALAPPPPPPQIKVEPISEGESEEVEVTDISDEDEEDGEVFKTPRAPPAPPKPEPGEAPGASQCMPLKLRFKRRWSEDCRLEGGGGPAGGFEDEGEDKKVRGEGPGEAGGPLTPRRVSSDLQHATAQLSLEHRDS
# Method in brief: as §1
# ETV3L = target: T7, ETV3L (Homo sapiens, UniProt Q6ZN32 1-361); conditions: protein: recombinant; tags: N-terminal GST; dsDNA, one strand shown
# T7 sequence: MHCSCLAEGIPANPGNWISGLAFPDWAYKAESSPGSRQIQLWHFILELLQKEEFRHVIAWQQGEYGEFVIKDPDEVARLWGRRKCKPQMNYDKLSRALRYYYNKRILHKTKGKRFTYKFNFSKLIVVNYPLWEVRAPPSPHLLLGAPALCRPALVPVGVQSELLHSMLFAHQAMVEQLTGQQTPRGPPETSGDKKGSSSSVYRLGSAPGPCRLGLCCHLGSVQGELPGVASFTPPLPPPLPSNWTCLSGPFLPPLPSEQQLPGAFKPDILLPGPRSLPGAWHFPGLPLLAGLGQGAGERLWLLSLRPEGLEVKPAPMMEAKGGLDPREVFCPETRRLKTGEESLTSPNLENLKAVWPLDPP
# Method in brief: as §1
# ETS2 = target: T8, ETS2 (Homo sapiens, UniProt P15036 1-469); conditions: protein: recombinant; tags: N-terminal GST; dsDNA, one strand shown
# T8 sequence: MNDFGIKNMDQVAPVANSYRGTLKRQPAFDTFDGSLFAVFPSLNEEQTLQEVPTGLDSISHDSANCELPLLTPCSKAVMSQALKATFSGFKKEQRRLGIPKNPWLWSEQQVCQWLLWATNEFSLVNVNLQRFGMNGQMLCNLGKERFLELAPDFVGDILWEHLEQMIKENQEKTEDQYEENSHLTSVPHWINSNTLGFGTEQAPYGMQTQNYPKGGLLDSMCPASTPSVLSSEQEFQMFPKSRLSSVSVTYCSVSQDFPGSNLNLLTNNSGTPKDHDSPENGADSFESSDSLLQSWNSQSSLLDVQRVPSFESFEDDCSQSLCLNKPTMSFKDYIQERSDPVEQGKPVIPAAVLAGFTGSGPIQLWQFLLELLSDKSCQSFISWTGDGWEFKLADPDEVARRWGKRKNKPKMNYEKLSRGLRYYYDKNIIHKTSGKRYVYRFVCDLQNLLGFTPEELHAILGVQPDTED
# Method in brief: as §1
# SPDEF = target: T9, SPDEF (Homo sapiens, UniProt O95238 1-335); conditions: protein: recombinant; tags: N-terminal GST; dsDNA, one strand shown
# T9 sequence: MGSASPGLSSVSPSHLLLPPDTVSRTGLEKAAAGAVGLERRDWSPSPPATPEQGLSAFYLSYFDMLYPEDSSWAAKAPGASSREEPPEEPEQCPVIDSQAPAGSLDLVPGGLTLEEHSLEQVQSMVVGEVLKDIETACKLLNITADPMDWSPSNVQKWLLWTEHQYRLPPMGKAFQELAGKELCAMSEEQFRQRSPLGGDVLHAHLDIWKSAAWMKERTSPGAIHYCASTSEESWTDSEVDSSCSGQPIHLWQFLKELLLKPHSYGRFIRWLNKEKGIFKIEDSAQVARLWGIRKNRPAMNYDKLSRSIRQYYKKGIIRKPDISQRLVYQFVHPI
# Method in brief: as §1
# ETV7 = target: T10, ETV7 (Homo sapiens, UniProt Q9Y603 1-341); conditions: protein: recombinant; tags: N-terminal GST; dsDNA, one strand shown
# T10 sequence: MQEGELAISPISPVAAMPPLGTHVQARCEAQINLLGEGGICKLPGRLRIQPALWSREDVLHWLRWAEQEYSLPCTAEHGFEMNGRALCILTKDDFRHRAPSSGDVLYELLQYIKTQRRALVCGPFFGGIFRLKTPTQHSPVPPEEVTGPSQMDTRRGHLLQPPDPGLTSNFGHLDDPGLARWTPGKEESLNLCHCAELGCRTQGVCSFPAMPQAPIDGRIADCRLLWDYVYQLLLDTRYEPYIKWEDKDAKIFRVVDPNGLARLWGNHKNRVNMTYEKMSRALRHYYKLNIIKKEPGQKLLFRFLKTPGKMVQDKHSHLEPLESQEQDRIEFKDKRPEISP
# Method in brief: as §1
# ELF5 = target: T11, ELF5 (Homo sapiens, UniProt Q9UKW6-2 1-255); conditions: protein: recombinant; tags: N-terminal GST; dsDNA, one strand shown
# T11 sequence: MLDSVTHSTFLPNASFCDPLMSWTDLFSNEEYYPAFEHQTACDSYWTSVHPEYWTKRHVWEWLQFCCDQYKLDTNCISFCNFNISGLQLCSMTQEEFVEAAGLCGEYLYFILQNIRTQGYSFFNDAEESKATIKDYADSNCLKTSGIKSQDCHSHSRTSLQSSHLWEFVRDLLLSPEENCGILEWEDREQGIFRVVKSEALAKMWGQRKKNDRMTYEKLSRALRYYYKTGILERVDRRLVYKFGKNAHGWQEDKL
# Method in brief: as §1
# ETV3 = target: T12, ETV3 (Homo sapiens, UniProt P41162-2 1-143); conditions: protein: recombinant; tags: N-terminal GST; dsDNA, one strand shown
# T12 sequence: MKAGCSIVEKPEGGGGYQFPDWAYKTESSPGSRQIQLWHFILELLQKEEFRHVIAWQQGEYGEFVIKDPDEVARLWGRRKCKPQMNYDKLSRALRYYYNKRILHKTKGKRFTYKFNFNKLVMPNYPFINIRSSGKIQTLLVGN
# Method in brief: as §1
# ETV6 = ETV6 (Homo sapiens, UniProt P41212 1-452); conditions: protein: recombinant; tags: N-terminal GST; dsDNA, one strand shown
# Method in brief: as §1
# Chain of ETV1 (P50549 whole entry): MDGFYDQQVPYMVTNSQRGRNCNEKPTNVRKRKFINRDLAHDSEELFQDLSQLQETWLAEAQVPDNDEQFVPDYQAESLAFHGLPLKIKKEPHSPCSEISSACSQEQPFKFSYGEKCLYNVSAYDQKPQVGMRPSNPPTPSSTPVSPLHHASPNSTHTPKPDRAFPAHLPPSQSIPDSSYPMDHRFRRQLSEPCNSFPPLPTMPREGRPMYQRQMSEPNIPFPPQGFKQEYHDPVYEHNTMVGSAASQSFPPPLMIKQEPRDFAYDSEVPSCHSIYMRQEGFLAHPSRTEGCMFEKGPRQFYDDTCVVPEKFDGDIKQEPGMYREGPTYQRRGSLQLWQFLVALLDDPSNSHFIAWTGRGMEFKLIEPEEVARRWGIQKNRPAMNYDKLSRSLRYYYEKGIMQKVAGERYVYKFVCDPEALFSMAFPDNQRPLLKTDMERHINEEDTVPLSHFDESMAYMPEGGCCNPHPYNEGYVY
# Chain of CRX (O43186 whole entry): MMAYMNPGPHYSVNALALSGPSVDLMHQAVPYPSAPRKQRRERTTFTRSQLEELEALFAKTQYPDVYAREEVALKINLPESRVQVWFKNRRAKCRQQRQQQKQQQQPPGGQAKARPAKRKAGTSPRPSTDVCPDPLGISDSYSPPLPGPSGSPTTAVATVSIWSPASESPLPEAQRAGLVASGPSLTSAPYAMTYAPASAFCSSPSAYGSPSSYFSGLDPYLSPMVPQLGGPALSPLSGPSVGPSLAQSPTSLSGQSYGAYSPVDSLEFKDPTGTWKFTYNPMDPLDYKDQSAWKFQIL
# Chain of ETV5 (P41161 whole entry): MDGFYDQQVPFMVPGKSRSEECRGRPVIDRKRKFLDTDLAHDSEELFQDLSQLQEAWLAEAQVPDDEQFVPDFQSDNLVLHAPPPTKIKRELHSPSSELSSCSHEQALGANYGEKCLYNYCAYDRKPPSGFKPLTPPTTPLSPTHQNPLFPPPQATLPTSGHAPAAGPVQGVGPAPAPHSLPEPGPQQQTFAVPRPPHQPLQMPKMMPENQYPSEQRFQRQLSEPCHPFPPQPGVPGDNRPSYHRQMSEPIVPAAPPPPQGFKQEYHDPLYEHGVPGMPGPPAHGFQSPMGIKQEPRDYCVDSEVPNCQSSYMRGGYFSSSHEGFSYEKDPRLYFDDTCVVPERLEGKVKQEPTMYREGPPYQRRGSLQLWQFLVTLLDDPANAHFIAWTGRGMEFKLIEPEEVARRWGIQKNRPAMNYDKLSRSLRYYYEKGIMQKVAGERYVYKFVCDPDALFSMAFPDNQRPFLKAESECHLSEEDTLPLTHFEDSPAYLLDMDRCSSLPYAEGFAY
# Chain of ELF4 (Q99607 whole entry): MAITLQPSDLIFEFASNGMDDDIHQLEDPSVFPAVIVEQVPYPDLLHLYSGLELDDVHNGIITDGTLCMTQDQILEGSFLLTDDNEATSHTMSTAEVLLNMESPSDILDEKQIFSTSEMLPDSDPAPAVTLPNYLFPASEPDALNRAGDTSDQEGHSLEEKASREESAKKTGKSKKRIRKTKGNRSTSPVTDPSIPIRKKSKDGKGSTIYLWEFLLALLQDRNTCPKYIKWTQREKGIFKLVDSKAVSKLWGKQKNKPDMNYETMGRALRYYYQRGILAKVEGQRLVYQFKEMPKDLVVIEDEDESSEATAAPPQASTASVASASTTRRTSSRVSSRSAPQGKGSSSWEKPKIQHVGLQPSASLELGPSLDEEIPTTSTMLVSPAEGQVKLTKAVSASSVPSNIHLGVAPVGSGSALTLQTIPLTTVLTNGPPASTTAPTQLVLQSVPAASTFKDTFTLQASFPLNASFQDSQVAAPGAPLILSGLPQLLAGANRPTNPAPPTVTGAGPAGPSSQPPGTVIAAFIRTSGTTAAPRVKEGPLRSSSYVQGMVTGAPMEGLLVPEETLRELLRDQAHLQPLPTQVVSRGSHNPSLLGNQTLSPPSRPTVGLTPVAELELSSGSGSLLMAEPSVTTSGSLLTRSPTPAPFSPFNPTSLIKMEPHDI
# Chain of ETV6 (P41212 whole entry): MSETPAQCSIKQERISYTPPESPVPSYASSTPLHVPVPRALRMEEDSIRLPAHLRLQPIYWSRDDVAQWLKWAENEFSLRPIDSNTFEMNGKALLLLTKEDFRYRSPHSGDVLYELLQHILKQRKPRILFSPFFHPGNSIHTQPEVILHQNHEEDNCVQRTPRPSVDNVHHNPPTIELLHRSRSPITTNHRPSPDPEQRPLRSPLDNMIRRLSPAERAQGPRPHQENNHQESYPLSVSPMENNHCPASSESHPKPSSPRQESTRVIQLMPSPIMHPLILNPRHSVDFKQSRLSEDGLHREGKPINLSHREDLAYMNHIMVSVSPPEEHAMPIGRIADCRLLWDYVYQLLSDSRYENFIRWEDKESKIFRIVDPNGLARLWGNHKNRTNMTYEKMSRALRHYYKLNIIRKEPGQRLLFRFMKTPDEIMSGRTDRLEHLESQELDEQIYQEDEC
# Chain of HSF1 (Q00613 whole entry): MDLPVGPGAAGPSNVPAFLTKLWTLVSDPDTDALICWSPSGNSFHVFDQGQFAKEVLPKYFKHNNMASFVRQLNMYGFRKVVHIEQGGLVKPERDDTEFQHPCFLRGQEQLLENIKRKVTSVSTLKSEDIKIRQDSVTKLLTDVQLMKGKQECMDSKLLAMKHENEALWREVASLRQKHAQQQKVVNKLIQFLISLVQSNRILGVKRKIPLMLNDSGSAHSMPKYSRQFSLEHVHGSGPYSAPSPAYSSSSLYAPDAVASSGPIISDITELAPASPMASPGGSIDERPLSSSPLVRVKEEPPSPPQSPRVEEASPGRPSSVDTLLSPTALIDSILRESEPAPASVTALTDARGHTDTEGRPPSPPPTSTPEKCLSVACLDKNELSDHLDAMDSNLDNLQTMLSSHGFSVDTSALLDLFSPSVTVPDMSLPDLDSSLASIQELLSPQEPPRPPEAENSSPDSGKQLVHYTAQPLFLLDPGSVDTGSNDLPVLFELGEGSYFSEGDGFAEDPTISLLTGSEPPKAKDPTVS
sequence,measurement,setting,value
TTTCGA,binding signal,FEV,"1.48 fold enrichment (6-mer frequency, TF over GST control)"
same,binding signal,ETV5,"1.54 fold enrichment (6-mer frequency, TF over GST control)"
same,binding signal,HSF1,"2.5 fold enrichment (6-mer frequency, TF over GST control)"
same,binding signal,SPIC,"1.18 fold enrichment (6-mer frequency, TF over GST control)"
same,binding signal,ELF4,"1.57 fold enrichment (6-mer frequency, TF over GST control)"
same,binding signal,ELK4,"1.5 fold enrichment (6-mer frequency, TF over GST control)"
same,binding signal,ETV2,"1.32 fold enrichment (6-mer frequency, TF over GST control)"
same,binding signal,ELF3,"1.39 fold enrichment (6-mer frequency, TF over GST control)"
same,binding signal,CRX,"1.86 fold enrichment (6-mer frequency, TF over GST control)"
same,binding signal,ETV1,"1.5 fold enrichment (6-mer frequency, TF over GST control)"
same,binding signal,ERF,"1.61 fold enrichment (6-mer frequency, TF over GST control)"
same,binding signal,ETV3L,"1.54 fold enrichment (6-mer frequency, TF over GST control)"
same,binding signal,ETS2,"1.42 fold enrichment (6-mer frequency, TF over GST control)"
same,binding signal,SPDEF,"1.34 fold enrichment (6-mer frequency, TF over GST control)"
same,binding signal,ETV7,"1.29 fold enrichment (6-mer frequency, TF over GST control)"
same,binding signal,ELF5,"1.42 fold enrichment (6-mer frequency, TF over GST control)"
same,binding signal,ETV3,"1.41 fold enrichment (6-mer frequency, TF over GST control)"
same,binding signal,ETV6,"1.33 fold enrichment (6-mer frequency, TF over GST control)"
